Test results taken from PubChem BioAssay (Tox21).
Several values for one entry are separate records, joined by “and”; a condition that tells them apart may be missing. Identical values can stand only once. Results filed as inconclusive are left out. Where a call stands in place of a potency, no number is given. A structure can be active in one record and inactive in another. Activity calls are given as the source filed them. Calls follow the shape of the dose curve; as a rule, active = well fitted curve in the direction sought with a large enough effect in the repeat runs; inconclusive = weak or mixed curves; inactive = no such curve, though single readings can be large; an effect the other way counts as inactive or inconclusive.

Legend:
[1] = qHTS RealTime-Glo MT Cell Viability Assay in HEK293 cells - 0 hour (AID 1224880); also: top concentration of the series differs between compounds; nearly all actives have a fitted effect of over 45% in size
In short: (§1)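 Luminescence, which tracks viable cell number through reduction of the prosubstrate to a NanoLuc substrate, was read over continuous 37 C culture. Cells (600/well) were premixed with reagent and rested 5 h before 23 nL of compound in DMSO was pinned.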

[2] = A CellTox Green Cytotoxicity Assay to monitor cytotoxicity in HEK293 cells - 32 hour (AID 1224881); also: nearly all actives have a fitted effect of over 40% in size; also: potency is read from the fitted curve at half-maximal effect
In short: (§2)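 Fluorescence from a DNA-binding dye excluded by viable cells was measured repeatedly in the same HEK293 wells (600 cells/well) during continuous compound exposure at 37 C. Each assay gives one read point: 0, 8, 16, 24, 32 or 40 h.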

[3] = A CellTox Green Cytotoxicity Assay to monitor cytotoxicity in HepG2 cells - 0 hour (AID 1224882); also: nearly all actives have a fitted effect of over 35% in size
In short: (§3)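 Real-time cytotoxicity: fluorescence of a cell-impermeant cyanine dye binding DNA of dead HepG2 cells, measured repeatedly (0–40 h) during compound exposure at 37 C. Cells seeded 600/well with reagent, dosed after 5 h.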

[4] = A CellTox Green Cytotoxicity Assay to monitor cytotoxicity in HepG2 cells - 32 hour (AID 1224883); also: nearly all actives have a fitted effect of over 50% in size; also: potency is read from the fitted curve at half-maximal effect
In short: as §3

[5] = qHTS RealTime-Glo MT Cell Viability Assay in HepG2 cells - 16 hour (AID 1224885); also: nearly all actives have a fitted effect of over 50% in size
In short: (§4)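 Real-time, nonlytic viability: 600 HepG2 cells/well mixed with NanoLuc enzyme plus prosubstrate; 5 h settle, compound (DMSO) added by pintool; luminescence monitored over 40 h at 37 C.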

[6] = qHTS RealTime-Glo MT Cell Viability Assay in HEK293 cells - 24 hour (AID 1224886); also: top concentration of the series differs between compounds; nearly all actives have a fitted effect of over 50% in size
In short: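 Cells + reagent dispensed (600 cells/well, HEK293) → 5 h at 37 C/5% CO2 → 23 nL compound in DMSO pinned → 40 h at 37 C → luminescence read at 0, 8, 16, 24, 32, 40 h.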

[7] = qHTS RealTime-Glo MT Cell Viability Assay in HEK293 cells - 8 hour (AID 1224887); also: top concentration of the series differs between compounds; nearly all actives have a fitted effect of over 50% in size
In short: as §1

[8] = A CellTox Green Cytotoxicity Assay to monitor cytotoxicity in HEK293 cells - 16 hour (AID 1224888); also: nearly all actives have a fitted effect of over 35% in size
In short: as §2

[9] = qHTS RealTime-Glo MT Cell Viability Assay in HepG2 cells - 0 hour (AID 1224889); also: nearly all actives have a fitted effect of over 50% in size
In short: as §4

SMILES | outcome [1] | Potency [2] | Potency [3] | Potency [4] | outcome [5] | outcome [6] | outcome [7] | Potency [8] | outcome [9]
CSc1nnc(C(C)(C)C)c(=O)n1N | inactive | inactive | inactive | inactive | inactive | inactive | inactive | inactive | inactive
Cc1cccc(N)c1C | inactive | inactive | inactive | inactive | inactive | inactive | inactive |  | inactive
Nc1ccc(N)cc1 | inactive | inactive | inactive | inactive | inactive | inactive | inactive | inactive | inactive
CC(=O)/C=C/c1ccccc1 | inactive | inactive | inactive | inactive | inactive | inactive | inactive | inactive | inactive
Nc1ccc([As](=O)(O)O)cc1 | inactive | inactive | inactive | inactive | inactive | inactive | inactive | inactive | inactive
C[C@]12CC[C@H](O)CC1=CC[C@@H]1[C@@H]2CC[C@]2(C)C(=O)CC[C@@H]12 | inactive | inactive | inactive | inactive | inactive | inactive | inactive | inactive | inactive
CC(C)(C)C(=O)CCl | inactive | inactive | inactive | inactive | inactive | inactive | inactive |  | inactive
COC(=O)Nc1cccc(OC(=O)Nc2cccc(C)c2)c1 | inactive | inactive | inactive | 49 µM (active) | inactive | inactive | inactive | inactive | inactive
CCOc1ccc(N)cc1 | inactive | inactive | inactive | inactive | inactive | inactive | inactive | inactive | inactive
Cc1cc(O)ccc1Cl | inactive | inactive | inactive | inactive | inactive | inactive | inactive | inactive | inactive
CC[N+](=O)[O-] | inactive | inactive | inactive | inactive | inactive | inactive | inactive |  | inactive
O=P1(NCCCl)OCCCN1CCCl (centres undefined) | inactive | inactive | inactive | inactive | inactive | inactive | inactive | inactive | inactive
Sc1ccccc1 | inactive | inactive | inactive | inactive and 43.6 µM (active) | inactive | inactive | inactive |  | inactive
Nc1cccc(Cl)c1 | inactive | inactive | inactive | inactive | inactive | inactive | inactive | inactive | inactive
OCCCCO | inactive | inactive | inactive | inactive | inactive | inactive | inactive |  | inactive
O=[N+]([O-])c1ccc(Cl)c(Cl)c1 | inactive | inactive | inactive | inactive | inactive | inactive | inactive | inactive | inactive
CCOC(=O)CC(SP(=O)(OC)OC)C(=O)OCC (centres undefined) | inactive | inactive | inactive | inactive | inactive | inactive | inactive |  | inactive
Nc1ncc([N+](=O)[O-])s1 | inactive | inactive | inactive | inactive | inactive | inactive | inactive | inactive | inactive
C=CCN=C=S | inactive | inactive | inactive | inactive | inactive | inactive | inactive |  | inactive
Oc1ccc(Cl)cc1 | inactive | inactive | inactive | inactive | inactive | inactive | inactive |  | inactive
COc1nc(NC(C)C)nc(NC(C)C)n1 | inactive | inactive | inactive | inactive | inactive | inactive | inactive |  | inactive
CN(C)CCC#N | inactive | inactive | inactive | inactive | inactive | inactive | inactive |  | inactive
Clc1cnc(Oc2ccc(Oc3ncc(Cl)cc3Cl)cc2)c(Cl)c1 | inactive | 27.5 µM (active) | inactive | inactive | inactive | inactive | inactive |  | inactive
Cl/C=C/Cl | inactive | inactive | inactive | inactive | inactive | inactive | inactive |  | inactive
